Source: PubChem BioAssay (NCATS)
Records with an inconclusive call do not appear. Entries that show only a call come without a potency. Some compounds were tested as several samples or in several runs, with calls that do not always agree. Activity calls are given as the source filed them. Unless noted, calls come from the whole dose curve; as a rule, active = well fitted curve in the direction sought with a large enough effect; inconclusive = small, poorly fitted or top-dose-only effect, or another doubt; inactive = no such curve, though single readings can be large; an effect the other way counts as inactive or inconclusive.

Legend:
[1] = target: Nuclear receptor subfamily 1 group I member 3 (Homo sapiens) (UniProt Q14994); experiment: Primary qHTS for antagonist of constitutive androstane receptor (CAR) against the NCATS DSHEA and TCM libraries (AID 1794836);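 note: HepG2 cells stably expressing hCAR with CYP2B6 luciferase reporter stimulated by CITCO; series mostly up to about 40 µM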
Chain of Nuclear receptor subfamily 1 group I member 3 (Homo sapiens) (Q14994 whole entry, looked up): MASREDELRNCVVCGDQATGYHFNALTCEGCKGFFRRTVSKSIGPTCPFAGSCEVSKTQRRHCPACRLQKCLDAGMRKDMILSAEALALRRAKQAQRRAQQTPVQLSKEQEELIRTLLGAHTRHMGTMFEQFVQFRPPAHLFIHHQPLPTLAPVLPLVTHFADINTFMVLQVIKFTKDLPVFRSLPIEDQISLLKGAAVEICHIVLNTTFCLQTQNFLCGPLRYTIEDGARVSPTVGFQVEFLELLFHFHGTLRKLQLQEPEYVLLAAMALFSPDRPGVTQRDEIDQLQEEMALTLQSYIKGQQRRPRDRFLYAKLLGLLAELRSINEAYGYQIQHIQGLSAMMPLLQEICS
Outline: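 HepG2-CYP2B6-hCAR cells, attached 5 h, given compounds plus CITCO agonist […], incubated 24 h at 37 C. Luciferase luminescence read, multiplexed with CellTiter-Fluor viability (Ex/Em 405/540 nm).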

[2] = KB-8-5-11 P-gp reporter qHTS against the NCATS DSHEA and TCM libraries (AID 1919977)
Outline: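 KB-8-5-11, 500 cells/well, DMEM/10% FBS without colchicine; 4 h attach; cpd titrations, 72 h, 37C/5% CO2; CellTiter-Glo, 30 min RT, luminescence.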

[3] = HepG2 viability counterscreen (readout 2: ATP content) against the NCATS DSHEA and TCM libraries (AID 1794840)
Outline: (§1)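 Same wells read twice: first fluorescence from cleaved GF-AFC substrate (25 uM final, 30 min, 37C) for live-cell protease, then CellTiter-Glo luminescence after 30 min at room temperature for ATP. HepG2 cells were exposed ~24 h to substances.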

[4] = HepG2 viability counterscreen (readout 1: protease activity) against the NCATS DSHEA and TCM libraries (AID 1794841);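 note: cells exposed to compounds for about 24 h before the protease read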
Outline: as §1

[5] = KB-3-1 P-gp reporter qHTS against the NCATS DSHEA and TCM libraries (AID 1919975)
Outline: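 KB-3-1 parental line, 1536-well qHTS: cells seeded, ~4 h attachment, pintool compound addition, ~72 h at 37C, then CellTiter-Glo, 30 min RT, luminescence. Concentration-response format.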

[6] = qHTS Counterscreen for compound interference against the NCATS DSHEA and TCM libraries (AID 1919978); conditions: firefly luciferase detection reagent interference, luminescence;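 note: compounds preincubated with 1 µM D-luciferin or buffer before detection reagent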
Outline: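 Compounds, titrated from 19.5 nM to 39.8 uM final, were pinned onto 1 uM D-luciferin or plain 100 mM potassium phosphate. After 15 min at room temperature, luciferin detection reagent was added for 30 min before the luminescence read.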

[7] = Dual reporter qHTS for agonist of Pregnane X Receptor (hPXR) against the NCATS DSHEA and TCM libraries: Fluorescence readout (AID 1920058)
Outline: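 Measures viability of the PXR reporter HepG2 line by protease-substrate fluorescence (405/540 nm), taken 1 h after CellTiter-Fluor addition. Substances are tested as concentration series over a ~24 h exposure, with rifampicin as agonist control.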

[8] = target: Nuclear receptor subfamily 1 group I member 2 (Homo sapiens) (UniProt O75469); experiment: Dual reporter qHTS for antagonist of Pregnane X Receptor (hPXR) against the NCATS DSHEA and TCM libraries: Luminescence Readout (AID 1920060);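 note: HepG2 cells carrying hPXR luciferase reporter stimulated with rifampicin at 2 µM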
Chain of Nuclear receptor subfamily 1 group I member 2 (Homo sapiens) (O75469 whole entry, looked up): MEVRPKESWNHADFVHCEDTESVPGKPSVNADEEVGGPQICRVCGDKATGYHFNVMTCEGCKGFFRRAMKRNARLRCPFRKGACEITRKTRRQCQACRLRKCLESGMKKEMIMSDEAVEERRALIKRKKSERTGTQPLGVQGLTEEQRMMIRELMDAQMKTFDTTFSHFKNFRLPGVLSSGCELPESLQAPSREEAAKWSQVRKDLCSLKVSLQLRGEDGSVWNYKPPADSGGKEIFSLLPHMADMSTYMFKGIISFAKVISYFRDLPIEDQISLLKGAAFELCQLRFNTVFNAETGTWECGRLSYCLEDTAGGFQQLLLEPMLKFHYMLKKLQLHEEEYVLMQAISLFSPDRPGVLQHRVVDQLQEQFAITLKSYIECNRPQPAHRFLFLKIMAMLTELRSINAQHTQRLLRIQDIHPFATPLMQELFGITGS
Outline: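 Antagonist mode: rifampicin 2 uM final co-added with compounds to hPXR-LucHepG2 cells for 24 h at 37C. Viability by CellTiter-Fluor, Ex/Em 405/540 nm, 1 h; reporter by ONE-Glo luminescence.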

[9] = qHTS for differential inhibitors of proliferation of Plasmodium falciparum line 3D7 (AID 1876); note: potency is the fitted concentration of half-maximal effect
[10] = qHTS for differential inhibitors of proliferation of Plasmodium falciparum line Dd2 (AID 1882); conditions: Potency: Plasmodium falciparum Dd2 proliferation inhibition; note: potency is the fitted concentration of half-maximal effect; nearly all actives have a fitted effect of over 65% in size
Outline: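 SYBR Green I DNA fluorescence read-out, ex 485/em 535 nm. Signals were normalized to 0.29 uM artemisinin and DMSO wells, then corrected using vehicle-only plates flanking each stack. Parasite growth ran 72 h in erythrocytes before lysis.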

[11] = qHTS for differential inhibitors of proliferation of Plasmodium falciparum line W2 (AID 1883); conditions: Potency: Plasmodium falciparum W2 proliferation inhibition;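 note: potency is the fitted concentration of half-maximal effect; parasites grown with compound for 72 h before lysis and staining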
[12] = target: M-phase phosphoprotein 8 (Homo sapiens) (UniProt Q99549); experiment: qHTS Validation Assay for Inhibitors for MPP8 Chromodomain Interactions with Methylated Histone Tails (AID 488949); note: nearly all actives have a fitted effect of over 55% in size; note: potency is the fitted concentration of half-maximal effect;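 for activity change, negative = inhibition: 50 nM MPP8 with 50 nM peptide preformed then compounds added for 30 min; AlphaScreen signal from MPP8 chromodomain bound to biotinylated H3K9me3 peptide; top concentration of the series differs between compounds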
Chain of M-phase phosphoprotein 8 (Homo sapiens) (Q99549 whole entry, looked up): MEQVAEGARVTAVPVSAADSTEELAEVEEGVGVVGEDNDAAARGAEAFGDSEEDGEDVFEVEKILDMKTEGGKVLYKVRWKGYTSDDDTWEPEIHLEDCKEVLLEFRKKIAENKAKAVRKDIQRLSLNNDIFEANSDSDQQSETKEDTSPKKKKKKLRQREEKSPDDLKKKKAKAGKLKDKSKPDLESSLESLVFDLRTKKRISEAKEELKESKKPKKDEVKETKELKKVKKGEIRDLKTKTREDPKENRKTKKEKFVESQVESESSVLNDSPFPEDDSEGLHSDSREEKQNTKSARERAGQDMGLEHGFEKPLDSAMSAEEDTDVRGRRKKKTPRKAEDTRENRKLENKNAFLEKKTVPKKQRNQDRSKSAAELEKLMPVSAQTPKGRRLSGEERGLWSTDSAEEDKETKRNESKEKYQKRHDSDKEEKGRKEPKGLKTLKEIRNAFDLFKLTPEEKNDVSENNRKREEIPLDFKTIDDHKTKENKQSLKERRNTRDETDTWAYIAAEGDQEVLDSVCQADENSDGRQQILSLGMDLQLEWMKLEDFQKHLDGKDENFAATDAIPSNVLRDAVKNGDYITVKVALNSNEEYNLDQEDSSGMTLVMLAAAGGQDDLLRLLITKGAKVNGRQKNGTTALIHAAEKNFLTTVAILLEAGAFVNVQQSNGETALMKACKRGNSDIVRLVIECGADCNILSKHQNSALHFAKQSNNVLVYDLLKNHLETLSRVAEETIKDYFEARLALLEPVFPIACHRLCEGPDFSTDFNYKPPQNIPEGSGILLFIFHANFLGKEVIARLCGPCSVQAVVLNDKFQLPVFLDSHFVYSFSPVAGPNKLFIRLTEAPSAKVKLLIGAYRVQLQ
Outline: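 50 nM MPP8 + 50 nM b-H3K9me3 peptide, PBS pH 7.4/0.01% Tween-20, 30 min RT; + cpd 30 min RT; + AlphaScreen donor/Ni-chelate acceptor beads 10 ug/mL final, 30 min dark; luminescence read.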

[13] = Validation screen for inhibitors of Lassa infection (AID 463096; calls by dose curve)
[14] = target: Peroxisome proliferator-activated receptor delta (Homo sapiens) (UniProt Q03181); experiment: qHTS assay for small molecule agonists of peroxisome proliferator-activated receptor delta signaling (AID 588534; calls by dose curve)
Chain of Peroxisome proliferator-activated receptor delta (Homo sapiens) (Q03181 whole entry, looked up): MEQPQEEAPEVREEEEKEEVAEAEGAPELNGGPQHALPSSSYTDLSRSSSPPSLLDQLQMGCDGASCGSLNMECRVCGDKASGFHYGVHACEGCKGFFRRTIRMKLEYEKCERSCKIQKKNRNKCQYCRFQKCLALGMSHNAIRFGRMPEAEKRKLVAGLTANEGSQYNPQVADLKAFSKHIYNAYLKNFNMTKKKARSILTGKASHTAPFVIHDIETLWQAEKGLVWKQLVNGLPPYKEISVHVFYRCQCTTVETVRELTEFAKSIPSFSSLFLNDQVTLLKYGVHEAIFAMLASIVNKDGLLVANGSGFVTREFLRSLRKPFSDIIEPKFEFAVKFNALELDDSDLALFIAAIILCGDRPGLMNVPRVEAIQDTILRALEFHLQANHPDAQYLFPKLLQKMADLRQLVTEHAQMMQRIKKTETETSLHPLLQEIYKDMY
Outline: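 Reporter cells were plated and held 5 hrs at 37 C before compounds were added. After 18 hrs at 37 C, CCF4 dye was loaded for 2 hrs at RT and fluorescence measured.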

SMILES: CCCCCCCCCCCCCCCCCCCCCC(=O)O
- Potency [1]: inactive
- Potency [2]: inactive

SMILES: O=C(/C=C/c1ccc(O)c(O)c1)O[C@@H]1CC(O)(C(=O)O)C[C@@H](OC(=O)/C=C/c2ccc(O)c(O)c2)C1O (stereo partly specified)
- Potency [1]: inactive
- Potency [2]: inactive

SMILES: C=C1C[C@@]23CC[C@H]4[C@@](C)(CCC[C@@]4(C)C(=O)O[C@@H]4O[C@H](CO)[C@@H](O)[C@H](O)[C@H]4O[C@@H]4O[C@H](CO)[C@@H](O)[C@H](O)[C@H]4O)[C@@H]2CC[C@]1(O[C@@H]1O[C@H](CO)[C@@H](O)[C@H](O)[C@H]1O[C@@H]1O[C@H](CO)[C@@H](O)[C@H](O)[C@H]1O)C3
- Potency [1]: inactive
- Potency [2]: inactive

SMILES: C=C[C@](C)(O)CCC=C(C)C
- Potency [1]: inactive
- Potency [2]: inactive

SMILES: O=c1cc(-c2ccc(O)cc2)oc2cc(O[C@@H]3O[C@H](CO)[C@@H](O)[C@H](O)[C@H]3O[C@@H]3OC[C@](O)(CO)[C@H]3O)cc(O)c12
- Potency [1]: inactive
- Potency [2]: inactive

SMILES: COc1cc2c(cc1O)C[C@H]1c3c(cc(OC)c(O)c3-2)CCN1C
- Potency [1]: inactive
- outcome [3]: inactive
- outcome [4]: inactive
- outcome [5]: inactive
- Potency [2]: inactive
- max response [6]: -3.09% (inactive)
- outcome [7]: inactive
- outcome [8]: inactive

SMILES: CC1=C2[C@H](/C=C(\C)C(=O)O)CC[C@@H](C)[C@H]2CC1
- Potency [1]: inactive
- Potency [2]: inactive

SMILES: C[C@@H]1CC[C@]2(C)CC[C@]3(C)C(=CC(=O)C4[C@@]5(C)CC[C@@H](O)[C@](C)(C(=O)O)C5CC[C@]43C)C2[C@H]1C (stereo partly specified)
- Potency [1]: inactive
- Potency [2]: inactive

SMILES: COC(=O)C1=CO[C@@H](C)[C@H]2CN3CCc4c([nH]c5ccccc45)[C@@H]3C[C@H]12
- Potency [1]: inactive
- Potency [2]: inactive

SMILES: S=C(S)N1CCCC1
- Potency [9]: 3.16 µM (active)
- Potency [10]: 7.94 µM (active)
- Potency [11]: 11.2 µM (active)
- Potency [12]: inactive

SMILES: COc1cc(OC)c(/C=C2/C(=O)Nc3ccccc32)c(OC)c1
- Potency [11]: 12.6 µM (active)
- Potency [12]: 12.6 µM (active) and inactive

SMILES: CC(=O)O[C@H]1C[C@@H]2CCC3C(CC[C@@]4(C)[C@H]3C[C@H]([N+]3(C)CCCCC3)[C@@H]4OC(C)=O)[C@@]2(C)C[C@@H]1[N+]1(C)CCCCC1 (stereo partly specified)
- Potency [9]: 11.2 µM (active)
- Potency [13]: inactive

SMILES: O=C(/C=C/c1ccc(O)c(O)c1)O[C@@H]1CC(C(=O)O)=C[C@@H](O)[C@H]1O
- Potency [2]: inactive

SMILES: O=C(O)CC(O)(C(=O)O)C(O)C(=O)O (stereo unspecified)
- Potency [2]: inactive

SMILES: CCCCCCC/C=C/C(=O)CCc1ccc(O)c(OC)c1
- Potency [2]: inactive

SMILES: OCC(Br)CBr (stereo unspecified)
- outcome [14]: inactive

SMILES: O=Cc1ccccc1O
- Potency [2]: inactive

SMILES: C=C1CC[C@H]2C[C@@H]1C2(C)C
- Potency [2]: inactive

SMILES: O=NN(c1ccccc1)c1ccccc1
- outcome [14]: inactive

SMILES: Cc1c(C)c2c(c(C)c1O)CC[C@@](C)(CCC[C@H](C)CCC[C@H](C)CCCC(C)C)O2
- Potency [2]: inactive

SMILES: C=CC(C)(CCC=C(C)C)OC(C)=O (stereo unspecified)
- Potency [2]: inactive

SMILES: CN(CC(=O)O)C(=N)N
- Potency [2]: inactive

SMILES: CC/C=C\C/C=C\C/C=C\C/C=C\C/C=C\CCCCCC(=O)O
- activity change, negative = inhibition [2]: 8.8% [at 3.26 µM] (inactive)

SMILES: COc1ccc2ccc(=O)oc2c1
- Potency [2]: inactive

SMILES: CCCCCCCCCCCCCC(=O)O
- Potency [2]: inactive

SMILES: CCCCC/C=C/C(=O)CCc1ccc(O)c(OC)c1
- Potency [2]: inactive

SMILES: C[C@@H]1O[C@@H](OC[C@H]2OC(Oc3c(-c4ccc(O)c(O)c4)oc4cc(O)cc(O)c4c3=O)[C@H](O)[C@@H](O)[C@@H]2O)[C@H](O)[C@H](O)[C@H]1O (stereo partly specified)
- Potency [2]: inactive

SMILES: CC(C)=CCC[C@](C)(O[C@@H]1O[C@H](CO)[C@@H](O)[C@H](O)[C@H]1O)[C@H]1CC[C@]2(C)[C@@H]1[C@H](O)C[C@@H]1[C@@]3(C)CC[C@H](O)C(C)(C)[C@@H]3[C@@H](O[C@@H]3O[C@H](CO)[C@@H](O)[C@H](O)[C@H]3O)C[C@]12C
- Potency [2]: inactive

SMILES: C=C(C)[C@H]1CC=C(C)C(=O)C1
- outcome [14]: inactive
- Potency [2]: inactive

SMILES: C=C(C)[C@H]1CC=C(C)CC1
- Potency [2]: inactive

SMILES: O=C(O[C@@H]1Cc2c(O)cc(O)cc2O[C@@H]1c1ccc(O)c(O)c1)c1cc(O)c(O)c(O)c1
- Potency [2]: inactive

SMILES: C=C1C[C@]23CC[C@H]4[C@@](C)(CCC[C@@]4(C)C(=O)O)[C@@H]2CC[C@@]1(O[C@@H]1O[C@H](CO)[C@@H](O)[C@H](O)[C@H]1O[C@@H]1O[C@H](CO)[C@@H](O)[C@H](O)[C@H]1O)C3
- Potency [2]: inactive

SMILES: CC(C)=CCC[C@](C)(O[C@@H]1O[C@H](CO)[C@@H](O)[C@H](O)[C@H]1O)[C@H]1CC[C@]2(C)[C@@H]1[C@H](O)C[C@@H]1[C@@]3(C)CC[C@H](O[C@@H]4O[C@H](CO)[C@@H](O)[C@H](O)[C@H]4O[C@@H]4O[C@H](CO)[C@@H](O)[C@H](O)[C@H]4O)C(C)(C)[C@@H]3CC[C@]12C
- Potency [2]: inactive

SMILES: O[C@@H]1[C@@H](O)[C@H](OC/C=C/c2ccccc2)O[C@H](CO[C@@H]2OC[C@H](O)[C@H](O)[C@H]2O)[C@H]1O
- Potency [2]: inactive

SMILES: C=C1[C@H]2CC[C@H](C(=O)O)[C@@]23CC[C@H](C3)C1(C)C
- Potency [2]: inactive

SMILES: CC(=O)O[C@H]1[C@H](O[C@H]2CC[C@]34C[C@]35CC[C@]3(C)[C@@H]([C@@]6(C)CC[C@@H](C(C)(C)O)O6)[C@@H](O)C[C@@]3(C)[C@@H]5C[C@H](O[C@@H]3O[C@H](CO)[C@@H](O)[C@H](O)[C@H]3O)[C@H]4C2(C)C)OC[C@@H](O)[C@@H]1O
- Potency [2]: inactive

SMILES: CC(C)[C@H](C)CC[C@@H](C)[C@H]1CC[C@H]2[C@@H]3CC=C4C[C@@H](O)CC[C@]4(C)[C@H]3CC[C@]12C
- Potency [2]: inactive

SMILES: C[S+](CC[C@H](N)C(=O)O)C[C@H]1O[C@@H](n2cnc3c(N)ncnc32)[C@H](O)[C@@H]1O (stereo partly specified)
- Potency [2]: inactive

SMILES: C[C@@H]1OC(O[C@H]2[C@H](O)[C@@H](O)[C@H](OC[C@H]3O[C@@H](OC(=O)[C@]45CCC(C)(C)C[C@@H]4C4=CCC6[C@@]7(C)CC[C@H](OC8OC[C@H](O)[C@H](O)[C@H]8OC8O[C@@H](C)[C@H](O)[C@@H](O)[C@H]8O)[C@@](C)(CO)C7CC[C@@]6(C)[C@]4(C)CC5)[C@H](O)[C@@H](O)[C@@H]3O)O[C@@H]2CO)[C@H](O)[C@H](O)[C@H]1O (stereo partly specified)
- Potency [2]: inactive

SMILES: Oc1cccc(O)c1O
- outcome [14]: inactive
- Potency [2]: inactive

SMILES: OCCc1ccc(O)cc1
- Potency [2]: inactive

SMILES: CC(C)=CCC[C@](C)(O[C@@H]1O[C@H](CO[C@@H]2O[C@H](CO)[C@@H](O)[C@H](O)[C@H]2O)[C@@H](O)[C@H](O)[C@H]1O)C1CC[C@]2(C)[C@@H]1[C@H](O)CC1[C@@]3(C)CC[C@H](O[C@@H]4O[C@H](CO)[C@@H](O)[C@H](O)[C@H]4O[C@@H]4O[C@H](CO)[C@@H](O)[C@H](O)[C@H]4O)C(C)(C)[C@@H]3CC[C@]12C (stereo partly specified)
- activity change, negative = inhibition [2]: 14.6% [at 5.42 µM] (inactive)

SMILES: CC1=CCC2CC1C2(C)C (stereo unspecified)
- outcome [14]: inactive
- Potency [2]: inactive

SMILES: COC1=C(OC)C(=O)C(C/C=C(\C)CC/C=C(\C)CC/C=C(\C)CC/C=C(\C)CC/C=C(\C)CC/C=C(\C)CC/C=C(\C)CC/C=C(\C)CC/C=C(\C)CCC=C(C)C)=C(C)C1=O
- Potency [2]: inactive

SMILES: O=C(/C=C/c1ccc(O)c(O)c1)OC1[C@H](O)CC(O)(C(=O)O)C[C@@H]1O (stereo partly specified)
- Potency [2]: inactive

SMILES: C=CCc1ccc(OC)c(OC)c1
- outcome [14]: inactive
- Potency [2]: inactive

SMILES: CCCCCCCCCCCCCCCCCCCCCCCCCCCCCCO
- activity change, negative = inhibition [2]: 8.26% [at 3.26 µM] (inactive)
